Experimental data published in PubChem BioAssay AID1159580 (chemical genetic matrix, 2015).
In all, about 5,500 compounds went through this assay and about 2,000 (36%) were called active. Roughly 18% stayed inconclusive and do not appear here. No stated cut-off is given here; in the data, active means normalized growth mostly below about 0.91 (no sharp cut-off); inconclusive means no clear call, values can overlap the other calls; inactive means mostly above about 0.92. The list shows a part of the results.

Assay: chemical genetic growth profiling, strain panel (AID 1159580);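 further: tested at 20 µM; growth read once vehicle control cultures reached saturation at 30 °C; 1 = growth at the plate median or of vehicle wells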
Details: growth OD

Measured: normalized growth

O=c1[nH]cnc2c1ncn2C1O[C@H](CO)[C@@H](O)[C@H]1O (some centres undefined)
inactive: S. cerevisiae deletion strains, locus YJR075W, strain HOC1, stronger effect = lower value 1.01 | S. cerevisiae deletion strains, locus YKL009W, strain mrt4, stronger effect = lower value 0.979 | S. cerevisiae deletion strains, locus YKL068W, stronger effect = lower value 1.01 | S. cerevisiae deletion strains, locus YKL085W, strain MDH1 (second series), stronger effect = lower value 0.998 | S. cerevisiae deletion strains, locus YKL085W, strain MDH1, stronger effect = lower value 0.998 | S. cerevisiae deletion strains, locus YKL160W, strain elf1, stronger effect = lower value 0.986 | S. cerevisiae deletion strains, locus YKL190W, strain CNB1, stronger effect = lower value 1 | S. cerevisiae deletion strains, locus YKR001C, strain vps1, stronger effect = lower value 1.06 | S. cerevisiae deletion strains, locus YKR026C, strain gcn3, stronger effect = lower value 0.984 | S. cerevisiae deletion strains, locus YKR091W, strain srl3, stronger effect = lower value 0.986 | S. cerevisiae deletion strains, locus YLL001W, strain dnm1, stronger effect = lower value 1.01 | S. cerevisiae deletion strains, locus YLL026W, stronger effect = lower value 0.993 | S. cerevisiae deletion strains, locus YLL041C, strain sdh2, stronger effect = lower value 1 | S. cerevisiae deletion strains, locus YLR027C, strain aat2, stronger effect = lower value 0.994 | S. cerevisiae deletion strains, locus YLR039C, strain RIC1, stronger effect = lower value 1.04 | S. cerevisiae deletion strains, locus YLR058C, strain SHM2, stronger effect = lower value 0.999 | S. cerevisiae deletion strains, locus YLR102C, strain apc9, stronger effect = lower value 1.04 | S. cerevisiae deletion strains, locus YLR113W, strain HOG1, stronger effect = lower value 0.978 | S. cerevisiae deletion strains, locus YLR221C, strain rsa3, stronger effect = lower value 0.96 | S. cerevisiae deletion strains, locus YLR258W, strain gsy2, stronger effect = lower value 0.99 | S. cerevisiae deletion strains, locus YLR262C, strain YPT6 (second series), stronger effect = lower value 1.02 | S. cerevisiae deletion strains, locus YLR262C, strain YPT6, stronger effect = lower value 1.05 | S. cerevisiae deletion strains, locus YLR268W, strain sec22, stronger effect = lower value 1.05 | S. cerevisiae deletion strains, locus YLR320W, strain mms22, stronger effect = lower value 0.959 | S. cerevisiae deletion strains, locus YLR330W, strain CHS5, stronger effect = lower value 1.01 | S. cerevisiae deletion strains, locus YLR342W, strain FKS1 (second series), stronger effect = lower value 0.996 | S. cerevisiae deletion strains, locus YLR342W, strain FKS1, stronger effect = lower value 0.989 | S. cerevisiae deletion strains, locus YLR357W, strain rsc2, stronger effect = lower value 0.971 | S. cerevisiae deletion strains, locus YLR370C, strain arc18, stronger effect = lower value 0.991 | S. cerevisiae deletion strains, locus YLR371W, strain rom2, stronger effect = lower value 1.01 | S. cerevisiae deletion strains, locus YLR384C, strain iki3, stronger effect = lower value 0.969 | S. cerevisiae deletion strains, locus YLR418C, strain cdc73, stronger effect = lower value 1.01 | S. cerevisiae deletion strains, locus YML016C, strain PPZ1, stronger effect = lower value 1 | S. cerevisiae deletion strains, locus YML032C, strain rad52, stronger effect = lower value 1.01 | S. cerevisiae deletion strains, locus YML120C, strain ndi1, stronger effect = lower value 1.01 | S. cerevisiae deletion strains, locus YML124C, strain tub3, stronger effect = lower value 1.02 | S. cerevisiae deletion strains, locus YMR058W, strain fet3, stronger effect = lower value 0.992 | S. cerevisiae deletion strains, locus YMR078C, strain ctf18, stronger effect = lower value 1.06 | S. cerevisiae deletion strains, locus YMR125W, strain sto1, stronger effect = lower value 1.01 | S. cerevisiae deletion strains, locus YMR129W, stronger effect = lower value 0.997 | S. cerevisiae deletion strains, locus YMR205C, strain PFK2, stronger effect = lower value 0.984 | S. cerevisiae deletion strains, locus YMR223W, strain ubp8, stronger effect = lower value 1.01 | S. cerevisiae deletion strains, locus YMR231W, strain pep5, stronger effect = lower value 0.977 | S. cerevisiae deletion strains, locus YMR263W, strain SAP30, stronger effect = lower value 1 | S. cerevisiae deletion strains, locus YMR307W, strain GAS1, stronger effect = lower value 1.01 | S. cerevisiae deletion strains, locus YNL067W, strain RPL9B, stronger effect = lower value 1.01 | S. cerevisiae deletion strains, locus YNL071W, strain lat1, stronger effect = lower value 1 | S. cerevisiae deletion strains, locus YNL153C, strain GIM3, stronger effect = lower value 0.99 | S. cerevisiae deletion strains, locus YNL183C, strain NPR1, stronger effect = lower value 0.908 | S. cerevisiae deletion strains, locus YNL209W, strain ssb2, stronger effect = lower value 0.995 | S. cerevisiae deletion strains, locus YNL233W, strain BNI4, stronger effect = lower value 1.02 | S. cerevisiae deletion strains, locus YNL248C, strain rpa49, stronger effect = lower value 0.902 | S. cerevisiae deletion strains, locus YNL250W, strain rad50, stronger effect = lower value 1.03 | S. cerevisiae deletion strains, locus YNL271C, strain bni1, stronger effect = lower value 1.04 | S. cerevisiae deletion strains, locus YNL298W, strain CLA4, stronger effect = lower value 1.03 | S. cerevisiae deletion strains, locus YNL307C, strain MCK1, stronger effect = lower value 1.05 | S. cerevisiae deletion strains, locus YNL322C, strain KRE1 (second series), stronger effect = lower value 0.985 | S. cerevisiae deletion strains, locus YNR049C, strain mso1, stronger effect = lower value 0.978 | S. cerevisiae deletion strains, locus YNR052C, strain pop2, stronger effect = lower value 1.02 | S. cerevisiae deletion strains, locus YOL012C, strain htz1 1.16 | S. cerevisiae deletion strains, locus YOL147C, strain pex11, stronger effect = lower value 1.04 | S. cerevisiae deletion strains, locus YOR001W, strain rrp6, stronger effect = lower value 0.994 | S. cerevisiae deletion strains, locus YOR061W, strain CKA2, stronger effect = lower value 1.01 | S. cerevisiae deletion strains, locus YOR069W, strain VPS5, stronger effect = lower value 1 | S. cerevisiae deletion strains, locus YOR070C, strain gyp1, stronger effect = lower value 0.991 | S. cerevisiae deletion strains, locus YOR080W, strain dia2, stronger effect = lower value 0.99 | S. cerevisiae deletion strains, locus YOR083W, strain WHI5, stronger effect = lower value 0.998 | S. cerevisiae deletion strains, locus YOR106W, strain vam3, stronger effect = lower value 1.01 | S. cerevisiae deletion strains, locus YOR136W, strain idh2, stronger effect = lower value 1.02 | S. cerevisiae deletion strains, locus YOR144C, strain elg1, stronger effect = lower value 1.03 | S. cerevisiae deletion strains, locus YOR184W, strain ser1, stronger effect = lower value 1.05 | S. cerevisiae deletion strains, locus YOR231W, strain MKK1, stronger effect = lower value 0.982 | S. cerevisiae deletion strains, locus YOR265W, strain rbl2, stronger effect = lower value 0.984 | S. cerevisiae deletion strains, locus YOR270C, strain vph1, stronger effect = lower value 0.987 | S. cerevisiae deletion strains, locus YOR290C, strain snf2, stronger effect = lower value 1 | S. cerevisiae deletion strains, locus YOR316C, strain cot1, stronger effect = lower value 1.04 | S. cerevisiae deletion strains, locus YPL051W, strain arl3, stronger effect = lower value 0.977 | S. cerevisiae deletion strains, locus YPL055C, strain LGE1, stronger effect = lower value 1.03 | S. cerevisiae deletion strains, locus YPL078C, strain atp4, stronger effect = lower value 1 | S. cerevisiae deletion strains, locus YPL106C, strain sse1, stronger effect = lower value 1.02 | S. cerevisiae deletion strains, locus YPL240C, strain hsp82, stronger effect = lower value 0.984 | S. cerevisiae deletion strains, locus YPL241C, strain CIN2, stronger effect = lower value 1 | S. cerevisiae deletion strains, locus YPL256C, strain CLN2, stronger effect = lower value 0.965 | S. cerevisiae deletion strains, locus YPR119W, strain clb2, stronger effect = lower value 1.06 | S. cerevisiae deletion strains, locus YPR141C, strain kar3, stronger effect = lower value 1.03 | S. cerevisiae deletion strains, locus YPR163C, strain tif3, stronger effect = lower value 1.02 | S. cerevisiae deletion strains, locus YPR167C, strain met16, stronger effect = lower value 1.02 | S. cerevisiae deletion strains, strain wtn01, stronger effect = lower value 1.04 | S. cerevisiae strains, strain wild type, stronger effect = lower value 1.01
